Assay results reported in ChEMBL document CHEMBL1961873, “Compounds: GSK PKIS; Assays: Nanosyn kinase panel” (2012).

Columns and labels:
[1] = target: T1, Inhibitor of nuclear factor kappa-B kinase subunit epsilon (Homo sapiens) (UniProt Q14164); details: at 1 µM;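 note: reported values are averaged percent inhibition figures against human IKKε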
T1 sequence (whole entry): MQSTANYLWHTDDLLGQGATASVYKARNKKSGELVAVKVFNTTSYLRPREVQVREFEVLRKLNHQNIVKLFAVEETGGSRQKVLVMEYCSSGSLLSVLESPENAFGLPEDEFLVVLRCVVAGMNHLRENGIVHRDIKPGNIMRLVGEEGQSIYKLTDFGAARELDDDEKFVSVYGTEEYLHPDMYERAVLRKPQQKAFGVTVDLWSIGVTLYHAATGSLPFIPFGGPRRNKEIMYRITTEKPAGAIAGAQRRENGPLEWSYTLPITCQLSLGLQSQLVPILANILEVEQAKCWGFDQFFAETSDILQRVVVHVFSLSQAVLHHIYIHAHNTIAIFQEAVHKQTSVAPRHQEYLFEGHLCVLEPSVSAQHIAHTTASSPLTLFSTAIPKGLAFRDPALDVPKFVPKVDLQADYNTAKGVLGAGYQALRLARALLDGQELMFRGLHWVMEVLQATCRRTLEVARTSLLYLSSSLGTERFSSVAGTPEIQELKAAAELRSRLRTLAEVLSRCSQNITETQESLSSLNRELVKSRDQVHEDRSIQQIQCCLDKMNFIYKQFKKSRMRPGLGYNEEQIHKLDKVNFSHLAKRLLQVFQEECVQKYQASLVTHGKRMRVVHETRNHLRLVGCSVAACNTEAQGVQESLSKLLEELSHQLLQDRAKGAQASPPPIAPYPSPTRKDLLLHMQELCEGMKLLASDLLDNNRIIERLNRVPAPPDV

[2] = target: T2, Serine/threonine-protein kinase Nek1 (Homo sapiens) (UniProt Q96PY6); details: at 0.1 µM
T2 sequence (whole entry): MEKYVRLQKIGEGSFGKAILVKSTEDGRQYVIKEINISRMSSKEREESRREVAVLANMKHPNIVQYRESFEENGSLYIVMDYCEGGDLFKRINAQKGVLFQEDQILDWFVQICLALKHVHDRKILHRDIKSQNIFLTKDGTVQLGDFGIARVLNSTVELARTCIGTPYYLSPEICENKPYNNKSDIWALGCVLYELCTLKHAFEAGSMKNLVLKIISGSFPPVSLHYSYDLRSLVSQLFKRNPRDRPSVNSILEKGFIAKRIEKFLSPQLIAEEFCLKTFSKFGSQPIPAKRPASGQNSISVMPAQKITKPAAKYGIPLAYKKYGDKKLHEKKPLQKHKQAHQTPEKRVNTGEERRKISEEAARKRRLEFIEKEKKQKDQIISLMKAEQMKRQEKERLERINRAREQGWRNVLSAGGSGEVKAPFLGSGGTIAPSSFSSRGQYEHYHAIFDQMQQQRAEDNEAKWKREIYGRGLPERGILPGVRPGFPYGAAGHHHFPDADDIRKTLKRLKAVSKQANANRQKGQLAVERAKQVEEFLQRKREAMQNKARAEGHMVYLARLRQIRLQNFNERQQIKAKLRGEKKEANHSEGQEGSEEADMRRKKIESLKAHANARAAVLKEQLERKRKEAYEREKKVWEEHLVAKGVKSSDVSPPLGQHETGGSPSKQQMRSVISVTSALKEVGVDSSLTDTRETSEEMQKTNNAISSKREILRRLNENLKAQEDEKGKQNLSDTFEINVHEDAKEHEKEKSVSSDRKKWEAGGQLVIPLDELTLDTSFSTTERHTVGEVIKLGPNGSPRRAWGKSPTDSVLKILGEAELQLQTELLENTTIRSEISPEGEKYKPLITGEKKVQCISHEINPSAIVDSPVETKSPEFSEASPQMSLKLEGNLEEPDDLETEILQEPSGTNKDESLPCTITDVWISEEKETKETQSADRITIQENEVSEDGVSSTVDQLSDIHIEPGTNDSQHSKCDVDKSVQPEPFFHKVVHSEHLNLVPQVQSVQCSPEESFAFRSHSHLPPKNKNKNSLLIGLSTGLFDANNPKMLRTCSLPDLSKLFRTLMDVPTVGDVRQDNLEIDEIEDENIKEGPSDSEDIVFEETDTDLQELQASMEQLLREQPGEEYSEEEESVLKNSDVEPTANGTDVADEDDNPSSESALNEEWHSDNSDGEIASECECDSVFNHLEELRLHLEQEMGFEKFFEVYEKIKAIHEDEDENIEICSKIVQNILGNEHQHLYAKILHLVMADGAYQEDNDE

[3] = target: T2, Serine/threonine-protein kinase Nek1 (Homo sapiens); details: at 1 µM
[4] = target: T3, Serine/threonine-protein kinase Nek2 (Homo sapiens) (UniProt P51955); details: at 0.1 µM
T3 sequence (whole entry): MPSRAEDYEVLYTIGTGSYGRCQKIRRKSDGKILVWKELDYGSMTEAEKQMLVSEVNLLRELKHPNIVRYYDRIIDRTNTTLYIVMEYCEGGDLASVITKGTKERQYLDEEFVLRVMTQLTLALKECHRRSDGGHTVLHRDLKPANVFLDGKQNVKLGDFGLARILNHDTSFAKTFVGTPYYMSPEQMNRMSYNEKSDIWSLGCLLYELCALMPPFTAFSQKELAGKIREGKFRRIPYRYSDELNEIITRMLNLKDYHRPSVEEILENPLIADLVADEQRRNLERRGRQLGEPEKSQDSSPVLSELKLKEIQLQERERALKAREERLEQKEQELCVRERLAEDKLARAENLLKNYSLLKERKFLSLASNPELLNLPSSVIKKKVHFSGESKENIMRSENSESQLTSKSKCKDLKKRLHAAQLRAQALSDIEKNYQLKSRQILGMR

[5] = target: T3, Serine/threonine-protein kinase Nek2 (Homo sapiens); details: at 1 µM
[6] = target: Serine/threonine-protein kinase Nek6 (Homo sapiens) (UniProt Q9HC98); details: at 0.1 µM
Serine/threonine-protein kinase Nek6 (Homo sapiens), sequence (Q9HC98 whole entry): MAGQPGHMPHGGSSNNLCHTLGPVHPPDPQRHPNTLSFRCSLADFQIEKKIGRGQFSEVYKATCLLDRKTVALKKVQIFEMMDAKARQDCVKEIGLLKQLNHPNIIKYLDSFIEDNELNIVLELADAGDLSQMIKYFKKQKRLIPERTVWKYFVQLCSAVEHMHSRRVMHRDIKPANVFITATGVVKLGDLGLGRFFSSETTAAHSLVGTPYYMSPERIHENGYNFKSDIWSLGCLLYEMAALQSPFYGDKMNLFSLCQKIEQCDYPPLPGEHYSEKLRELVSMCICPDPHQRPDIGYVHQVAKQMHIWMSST

[7] = target: Serine/threonine-protein kinase Nek6 (Homo sapiens) (UniProt Q9HC98); details: at 1 µM
[8] = target: Serine/threonine-protein kinase Nek7 (Homo sapiens) (UniProt Q8TDX7); details: at 0.1 µM
Serine/threonine-protein kinase Nek7 (Homo sapiens), sequence (Q8TDX7 whole entry, looked up): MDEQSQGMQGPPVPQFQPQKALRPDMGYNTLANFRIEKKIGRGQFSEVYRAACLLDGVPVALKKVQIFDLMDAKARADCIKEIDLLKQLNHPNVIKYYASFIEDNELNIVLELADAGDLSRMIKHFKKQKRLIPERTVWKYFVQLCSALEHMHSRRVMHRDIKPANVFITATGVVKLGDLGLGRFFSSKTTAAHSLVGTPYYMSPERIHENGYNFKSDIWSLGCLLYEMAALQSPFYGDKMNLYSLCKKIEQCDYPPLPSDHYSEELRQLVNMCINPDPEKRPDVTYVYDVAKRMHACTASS

[9] = target: Serine/threonine-protein kinase Nek7 (Homo sapiens) (UniProt Q8TDX7); details: at 1 µM
[10] = target: T4, Serine/threonine-protein kinase Nek9 (Homo sapiens) (UniProt Q8TD19); details: at 0.1 µM
T4 sequence (whole entry): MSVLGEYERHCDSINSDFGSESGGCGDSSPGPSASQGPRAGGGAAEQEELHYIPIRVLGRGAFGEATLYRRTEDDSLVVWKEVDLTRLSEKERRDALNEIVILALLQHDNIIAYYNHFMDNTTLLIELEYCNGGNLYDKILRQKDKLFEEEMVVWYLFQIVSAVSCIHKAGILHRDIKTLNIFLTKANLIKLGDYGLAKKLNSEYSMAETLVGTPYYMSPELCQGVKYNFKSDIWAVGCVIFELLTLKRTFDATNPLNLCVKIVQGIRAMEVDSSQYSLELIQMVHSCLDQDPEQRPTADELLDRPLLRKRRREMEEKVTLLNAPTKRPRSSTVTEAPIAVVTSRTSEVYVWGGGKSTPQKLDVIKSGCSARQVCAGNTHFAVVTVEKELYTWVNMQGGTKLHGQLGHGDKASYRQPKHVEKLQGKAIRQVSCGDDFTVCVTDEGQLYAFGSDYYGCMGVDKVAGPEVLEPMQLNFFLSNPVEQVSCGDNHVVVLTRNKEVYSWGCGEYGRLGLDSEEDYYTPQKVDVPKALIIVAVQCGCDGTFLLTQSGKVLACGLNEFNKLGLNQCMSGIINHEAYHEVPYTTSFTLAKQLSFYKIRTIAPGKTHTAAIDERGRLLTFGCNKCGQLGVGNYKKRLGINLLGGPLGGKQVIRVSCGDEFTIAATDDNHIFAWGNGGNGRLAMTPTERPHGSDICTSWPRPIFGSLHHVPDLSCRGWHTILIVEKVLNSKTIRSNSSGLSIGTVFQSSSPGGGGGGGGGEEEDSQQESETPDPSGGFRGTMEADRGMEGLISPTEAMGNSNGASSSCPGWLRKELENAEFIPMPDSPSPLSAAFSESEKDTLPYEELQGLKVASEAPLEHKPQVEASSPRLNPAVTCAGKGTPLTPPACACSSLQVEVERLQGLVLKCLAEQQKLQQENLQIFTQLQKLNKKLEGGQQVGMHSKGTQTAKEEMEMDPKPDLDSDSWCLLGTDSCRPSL

[11] = target: T4, Serine/threonine-protein kinase Nek9 (Homo sapiens); details: at 1 µM
[12] = target: Serine/threonine-protein kinase PLK1 (Homo sapiens) (UniProt P53350); details: at 0.1 µM
Serine/threonine-protein kinase PLK1 (Homo sapiens), sequence (P53350 whole entry): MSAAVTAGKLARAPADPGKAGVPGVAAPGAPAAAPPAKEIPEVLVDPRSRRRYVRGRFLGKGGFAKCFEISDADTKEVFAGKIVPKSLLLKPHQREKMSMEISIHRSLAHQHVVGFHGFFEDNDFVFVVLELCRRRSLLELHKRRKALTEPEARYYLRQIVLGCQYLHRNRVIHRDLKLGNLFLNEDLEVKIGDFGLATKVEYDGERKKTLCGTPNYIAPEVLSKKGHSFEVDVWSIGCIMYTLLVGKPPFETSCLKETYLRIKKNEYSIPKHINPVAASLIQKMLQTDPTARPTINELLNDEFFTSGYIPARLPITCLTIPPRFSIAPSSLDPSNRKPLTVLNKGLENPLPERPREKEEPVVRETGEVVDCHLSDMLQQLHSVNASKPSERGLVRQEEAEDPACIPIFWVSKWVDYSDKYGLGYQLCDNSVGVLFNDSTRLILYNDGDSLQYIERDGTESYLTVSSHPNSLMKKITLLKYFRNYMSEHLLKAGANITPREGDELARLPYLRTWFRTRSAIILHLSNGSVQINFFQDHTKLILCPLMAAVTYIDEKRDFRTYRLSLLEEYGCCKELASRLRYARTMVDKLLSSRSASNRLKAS

[13] = target: Serine/threonine-protein kinase PLK1 (Homo sapiens) (UniProt P53350); details: at 1 µM
[14] = target: T5, Dual specificity protein kinase TTK (Homo sapiens) (UniProt P33981); details: at 0.1 µM
T5 sequence (whole entry): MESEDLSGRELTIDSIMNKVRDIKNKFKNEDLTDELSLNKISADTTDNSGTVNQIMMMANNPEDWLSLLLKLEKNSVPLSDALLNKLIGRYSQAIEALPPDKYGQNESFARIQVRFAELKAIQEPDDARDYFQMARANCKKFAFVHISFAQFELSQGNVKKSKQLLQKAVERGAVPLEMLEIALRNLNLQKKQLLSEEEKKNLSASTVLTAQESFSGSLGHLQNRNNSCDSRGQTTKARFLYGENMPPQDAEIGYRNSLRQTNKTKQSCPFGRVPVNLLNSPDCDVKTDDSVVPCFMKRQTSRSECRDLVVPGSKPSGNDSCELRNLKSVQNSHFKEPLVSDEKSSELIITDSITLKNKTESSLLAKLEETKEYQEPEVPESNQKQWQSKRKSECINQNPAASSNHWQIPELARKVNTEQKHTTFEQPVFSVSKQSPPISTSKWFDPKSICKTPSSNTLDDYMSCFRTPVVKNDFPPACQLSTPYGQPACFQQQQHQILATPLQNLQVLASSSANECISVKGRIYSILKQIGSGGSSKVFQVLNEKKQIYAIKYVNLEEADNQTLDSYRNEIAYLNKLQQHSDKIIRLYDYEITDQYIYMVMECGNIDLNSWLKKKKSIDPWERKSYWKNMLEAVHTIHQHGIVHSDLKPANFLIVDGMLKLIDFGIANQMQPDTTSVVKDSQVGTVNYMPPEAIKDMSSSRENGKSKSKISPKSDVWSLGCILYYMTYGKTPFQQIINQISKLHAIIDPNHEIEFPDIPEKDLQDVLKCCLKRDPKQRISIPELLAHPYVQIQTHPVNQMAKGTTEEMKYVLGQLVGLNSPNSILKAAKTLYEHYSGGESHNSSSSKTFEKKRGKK

[15] = test system: T6, Receptor-type tyrosine-protein kinase FLT3 (Homo sapiens), P36888 [D835Y]; details: at 1 µM
T6 sequence (whole entry): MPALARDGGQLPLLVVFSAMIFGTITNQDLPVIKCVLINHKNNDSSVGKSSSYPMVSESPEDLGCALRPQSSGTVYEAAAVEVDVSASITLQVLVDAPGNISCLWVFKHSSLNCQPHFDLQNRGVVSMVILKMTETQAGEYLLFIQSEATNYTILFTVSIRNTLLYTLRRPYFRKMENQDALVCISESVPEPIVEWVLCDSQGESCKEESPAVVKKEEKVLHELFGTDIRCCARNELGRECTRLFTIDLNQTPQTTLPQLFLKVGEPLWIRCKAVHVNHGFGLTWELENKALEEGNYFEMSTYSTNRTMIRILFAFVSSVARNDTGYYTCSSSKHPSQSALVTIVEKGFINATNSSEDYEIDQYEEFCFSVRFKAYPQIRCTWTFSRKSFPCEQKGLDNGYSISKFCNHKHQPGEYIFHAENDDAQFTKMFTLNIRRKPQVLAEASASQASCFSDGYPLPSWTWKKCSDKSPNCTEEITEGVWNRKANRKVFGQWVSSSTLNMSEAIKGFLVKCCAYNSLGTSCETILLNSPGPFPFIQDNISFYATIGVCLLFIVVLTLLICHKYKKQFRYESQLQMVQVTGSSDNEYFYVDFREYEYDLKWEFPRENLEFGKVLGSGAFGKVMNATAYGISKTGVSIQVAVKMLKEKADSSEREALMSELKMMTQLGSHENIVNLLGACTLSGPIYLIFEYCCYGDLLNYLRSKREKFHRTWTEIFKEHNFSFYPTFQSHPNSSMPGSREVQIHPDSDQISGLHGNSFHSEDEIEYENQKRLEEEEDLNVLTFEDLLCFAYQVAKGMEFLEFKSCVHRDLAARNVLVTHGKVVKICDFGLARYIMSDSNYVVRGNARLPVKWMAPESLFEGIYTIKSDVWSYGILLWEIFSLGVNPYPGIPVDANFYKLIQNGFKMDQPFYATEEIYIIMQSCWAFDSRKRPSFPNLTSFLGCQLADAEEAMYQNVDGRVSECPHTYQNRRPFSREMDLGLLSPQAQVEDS

[16] = target: Vascular endothelial growth factor receptor 3 (Homo sapiens) (UniProt P35916); details: at 0.1 µM
Vascular endothelial growth factor receptor 3 (Homo sapiens), sequence (P35916 whole entry): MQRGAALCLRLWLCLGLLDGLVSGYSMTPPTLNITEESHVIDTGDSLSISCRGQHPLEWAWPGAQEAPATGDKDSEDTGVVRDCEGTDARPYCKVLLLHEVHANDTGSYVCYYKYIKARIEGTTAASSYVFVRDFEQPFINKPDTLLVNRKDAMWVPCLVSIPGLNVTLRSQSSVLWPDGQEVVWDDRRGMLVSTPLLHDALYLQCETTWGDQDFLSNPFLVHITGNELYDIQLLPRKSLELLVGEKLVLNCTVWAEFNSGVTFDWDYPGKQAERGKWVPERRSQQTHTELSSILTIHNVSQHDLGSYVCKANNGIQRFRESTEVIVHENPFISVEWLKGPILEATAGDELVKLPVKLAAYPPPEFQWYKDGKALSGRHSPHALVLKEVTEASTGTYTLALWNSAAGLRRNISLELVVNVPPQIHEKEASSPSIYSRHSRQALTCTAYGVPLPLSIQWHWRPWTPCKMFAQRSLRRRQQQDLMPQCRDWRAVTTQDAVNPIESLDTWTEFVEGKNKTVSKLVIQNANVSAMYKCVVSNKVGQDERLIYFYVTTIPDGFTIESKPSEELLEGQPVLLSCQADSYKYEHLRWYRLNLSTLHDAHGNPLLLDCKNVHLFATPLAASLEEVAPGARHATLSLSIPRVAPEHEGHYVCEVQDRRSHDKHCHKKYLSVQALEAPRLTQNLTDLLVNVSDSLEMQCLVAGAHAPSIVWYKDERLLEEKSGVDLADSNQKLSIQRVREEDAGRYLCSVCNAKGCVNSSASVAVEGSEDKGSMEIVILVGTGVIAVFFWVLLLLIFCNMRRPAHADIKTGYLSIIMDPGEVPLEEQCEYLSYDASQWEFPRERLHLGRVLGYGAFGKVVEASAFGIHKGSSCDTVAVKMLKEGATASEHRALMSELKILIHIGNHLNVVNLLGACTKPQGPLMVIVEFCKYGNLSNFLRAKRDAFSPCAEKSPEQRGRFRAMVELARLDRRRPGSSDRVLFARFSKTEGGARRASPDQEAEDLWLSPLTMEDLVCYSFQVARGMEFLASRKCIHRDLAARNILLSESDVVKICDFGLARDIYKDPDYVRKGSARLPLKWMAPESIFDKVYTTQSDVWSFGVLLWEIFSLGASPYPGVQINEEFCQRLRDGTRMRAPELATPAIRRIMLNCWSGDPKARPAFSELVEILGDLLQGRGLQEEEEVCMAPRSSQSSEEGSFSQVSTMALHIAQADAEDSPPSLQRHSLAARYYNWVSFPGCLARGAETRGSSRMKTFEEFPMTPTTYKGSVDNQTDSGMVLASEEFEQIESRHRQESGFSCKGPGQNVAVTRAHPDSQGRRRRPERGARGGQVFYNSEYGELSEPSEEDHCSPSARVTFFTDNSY

[17] = target: Vascular endothelial growth factor receptor 3 (Homo sapiens) (UniProt P35916); details: at 1 µM
[18] = target: Macrophage colony-stimulating factor 1 receptor (Homo sapiens) (UniProt P07333); details: at 0.1 µM
Macrophage colony-stimulating factor 1 receptor (Homo sapiens), sequence (P07333 whole entry): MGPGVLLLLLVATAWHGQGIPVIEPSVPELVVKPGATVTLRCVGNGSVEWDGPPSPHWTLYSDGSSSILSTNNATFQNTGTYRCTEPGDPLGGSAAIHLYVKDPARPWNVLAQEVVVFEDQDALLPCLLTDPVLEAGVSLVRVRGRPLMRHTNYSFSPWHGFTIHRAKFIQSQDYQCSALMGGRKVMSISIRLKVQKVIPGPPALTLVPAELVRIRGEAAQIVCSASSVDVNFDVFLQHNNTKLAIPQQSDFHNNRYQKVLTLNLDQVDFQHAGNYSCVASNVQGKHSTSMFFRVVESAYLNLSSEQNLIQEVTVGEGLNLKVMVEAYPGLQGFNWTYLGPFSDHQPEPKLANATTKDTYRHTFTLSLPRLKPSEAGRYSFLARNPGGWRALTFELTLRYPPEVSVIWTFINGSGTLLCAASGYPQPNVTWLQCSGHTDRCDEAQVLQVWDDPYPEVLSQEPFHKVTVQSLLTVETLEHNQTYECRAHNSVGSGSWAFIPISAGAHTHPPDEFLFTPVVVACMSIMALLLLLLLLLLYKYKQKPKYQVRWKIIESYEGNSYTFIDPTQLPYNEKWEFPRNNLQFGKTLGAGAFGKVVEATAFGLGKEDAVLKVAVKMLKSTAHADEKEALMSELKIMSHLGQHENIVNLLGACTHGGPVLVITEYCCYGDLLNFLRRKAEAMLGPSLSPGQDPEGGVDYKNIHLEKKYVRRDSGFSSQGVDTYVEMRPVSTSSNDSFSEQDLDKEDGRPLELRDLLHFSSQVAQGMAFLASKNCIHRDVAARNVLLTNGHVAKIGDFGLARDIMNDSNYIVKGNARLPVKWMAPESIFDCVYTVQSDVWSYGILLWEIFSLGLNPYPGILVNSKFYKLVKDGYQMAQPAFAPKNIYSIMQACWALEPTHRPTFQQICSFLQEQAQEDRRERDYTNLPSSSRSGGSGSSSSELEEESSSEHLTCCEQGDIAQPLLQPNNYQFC

[19] = target: Macrophage colony-stimulating factor 1 receptor (Homo sapiens) (UniProt P07333); details: at 1 µM
[20] = target: Tyrosine-protein kinase Fyn (Homo sapiens) (UniProt P06241); details: at 0.1 µM
Tyrosine-protein kinase Fyn (Homo sapiens), sequence (P06241 2-537 limits assumed): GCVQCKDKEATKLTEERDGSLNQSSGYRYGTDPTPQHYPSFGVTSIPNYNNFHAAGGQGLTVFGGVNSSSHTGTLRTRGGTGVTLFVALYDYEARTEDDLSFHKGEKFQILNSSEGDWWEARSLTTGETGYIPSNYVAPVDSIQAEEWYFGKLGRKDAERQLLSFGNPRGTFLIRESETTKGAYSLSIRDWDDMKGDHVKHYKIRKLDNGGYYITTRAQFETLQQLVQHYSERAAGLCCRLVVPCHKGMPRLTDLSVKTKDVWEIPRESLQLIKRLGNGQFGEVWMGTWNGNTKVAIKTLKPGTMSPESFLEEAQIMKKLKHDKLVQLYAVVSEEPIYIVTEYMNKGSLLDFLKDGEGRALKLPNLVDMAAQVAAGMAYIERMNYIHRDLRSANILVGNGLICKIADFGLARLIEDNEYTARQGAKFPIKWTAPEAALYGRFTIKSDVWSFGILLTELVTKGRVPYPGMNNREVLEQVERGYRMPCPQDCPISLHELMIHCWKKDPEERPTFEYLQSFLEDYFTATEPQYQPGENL

Fc1ccc(-c2nn3ccccc3c2-c2ccncc2)cc1
inhibition [1]: 0.04%
inhibition [2]: 1.98%
inhibition [3]: 1.91%
inhibition [4]: 1.2%
inhibition [5]: 1.45%
inhibition [6]: 0.37%
inhibition [7]: 1.47%
inhibition [8]: 3.72%
inhibition [9]: 2.56%
inhibition [10]: 5.49%
inhibition [11]: 1.86%
inhibition [12]: 1.11%
inhibition [13]: 0.66%
inhibition [14]: 1.74%
inhibition [15]: 1.27%
inhibition [16]: -0.54%
inhibition [17]: 1.83%
inhibition [18]: -0.59%
inhibition [19]: 7.67%
inhibition [20]: 0.52%

COc1ccc2[nH]c3c4[nH]c5ccc(OC)cc5c4c4c(c3c2c1)C(=O)NC4=O
inhibition [1]: 36.3%
inhibition [2]: 0.76%
inhibition [3]: 1.99%
inhibition [4]: 4.36%
inhibition [5]: 5.74%
inhibition [6]: 5.36%
inhibition [7]: 5.14%
inhibition [8]: 3.71%
inhibition [9]: 5.28%
inhibition [10]: 2.96%
inhibition [11]: 2.1%
inhibition [12]: 3.01%
inhibition [13]: 9.29%
inhibition [14]: 15.5%
inhibition [15]: 92.7%
inhibition [16]: 18.5%
inhibition [17]: 63.5%
inhibition [18]: 12.9%
inhibition [19]: 50.9%
inhibition [20]: 3.62%

CCn1c(-c2nonc2N)nc2ccccc21
inhibition [1]: 1.58%
inhibition [2]: 2.18%
inhibition [3]: 2.6%
inhibition [4]: 3.43%
inhibition [5]: 4.15%
inhibition [6]: 5.78%
inhibition [7]: 0.38%
inhibition [8]: 2.9%
inhibition [9]: 4.22%
inhibition [10]: 0.97%
inhibition [11]: 0.94%
inhibition [12]: 6.53%
inhibition [13]: 2.85%
inhibition [14]: 3.51%
inhibition [15]: -3.67%
inhibition [16]: 5.92%
inhibition [17]: 5.29%
inhibition [18]: 0.61%
inhibition [19]: 2.71%
inhibition [20]: 0.86%
